For 12 molecules, outcome and AC50 results are on record in PubChem BioAssay (EPA / NIEHS).

Results filed as inconclusive are left out. Activity calls are given as the source filed them. The calls were made as follows, unless noted: active = hit-call score of the fitted dose curve at least 0.9, where 1 is the maximum; inconclusive = response in the unintended direction; inactive = score below 0.9.

A short description of assay [1]: TOX21_p53_BLA_p2_viability: Viability Assessment in the Tox21 HCT-116 p53 Agonism Beta-lactamase Assay, Phase 2 (AID 2283591).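 Also: compound exposure lasted 16 h at 37 °C; actives lower the ATP signal meaning cytotoxicity.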 The essentials:
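HCT116 p53-bla cells, 4000/well, dosed after 5 h plating (217-fold dilution of DMSO stocks) and incubated 16 h at 37C. Viability taken as cellular ATP by CellTiter-Glo luminescence after 30 min RT; signal loss marks cytotoxicity.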

The target in assay [2] is Cellular tumor antigen p53 (Homo sapiens) (UniProt P04637). Nature of the assay: TOX21_p53_BLA_p2_ratio: Tox21 HCT-116 p53 Agonism Beta-lactamase Assay, Ratio, Phase 2 (AID 2283592). The essentials:
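HCT-116 cells with p53-responsive beta-lactamase reporter, 4000 cells/well, preincubated 5 h, then compound in DMSO (217-fold dilution) for 16 h at 37C. CCF4-AM substrate 2 h at room temperature; 460/530 nm emission ratio fitted upward versus DMSO.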

Assay [3] can be described thus: TOX21_p53_BLA_p3_viability: Viability Assessment in the Tox21 HCT-116 p53 Agonism Beta-lactamase Assay, Phase 3 (AID 2283593).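 Also: cells exposed to compound for 16 h before reading.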 The method in brief: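 HCT116 cells, 4000/well, dosed 5 h after plating by pin transfer (217-fold dilution from DMSO stock) and incubated 16 h at 37C, 5% CO2. Viability read as ATP luminescence with CellTiter-Glo after 30 min at room temperature.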

In assay [4] the target is Cellular tumor antigen p53 (Homo sapiens) (UniProt P04637). As to the kind of experiment: TOX21_p53_BLA_p3_ratio: Tox21 HCT-116 p53 Agonism Beta-lactamase Assay, Ratio, Phase 3 (AID 2283596). The essentials:
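HCT116 p53-bla cells (4000/well) given compound in DMSO (217-fold dilution) after 5 h, incubated 16 h at 37C. CCF4-AM substrate 2 h at room temperature; 460/530 nm emission ratio, gain fitted against DMSO.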

A short description of assay [5]: TOX21_p53_BLA_p4_viability: Viability Assessment in the Tox21 HCT-116 p53 Agonism Beta-lactamase Assay, Phase 4 (AID 2283597).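 Also: hits lower the luminescence signal meaning cytotoxicity.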 The essentials:
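HCT-116 p53-bla cells, 4000/well, dosed after 5 h attachment and incubated 16 h at 37 °C, 5% CO2. Viability from CellTiter-Glo ATP luminescence after 30 min at room temperature, taken after the beta-lactamase read; loss of signal indicates cytotoxicity.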

Assay [6] addresses Cellular tumor antigen p53 (Homo sapiens) (UniProt P04637). As to the kind of experiment: TOX21_p53_BLA_p5_ratio: Tox21 HCT-116 p53 Agonism Beta-lactamase Assay, Ratio, Phase 5 (AID 2283599). The method in brief:
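HCT-116 p53-bla cells (4000/well) plated 5 h, dosed with compound (217-fold DMSO dilution) for 16 h at 37 C; CCF4-AM substrate 2 h at room temperature. Activity is the 460/530 nm emission ratio (405 nm excitation), fitted in gain-of-signal direction versus DMSO.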

Assay [7] can be described thus: TOX21_p53_BLA_p5_viability: Viability Assessment in the Tox21 HCT-116 p53 Agonism Beta-lactamase Assay, Phase 5 (AID 2283600). The method in brief: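 HCT-116 p53 beta-lactamase reporter cells, 4000/well, were exposed to compound (pin transfer, 217-fold dilution) for 16 hours at 37C. Cellular ATP was read by CellTiter-Glo luminescence after 30 min at room temperature.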

Assay [8] has as its target Cellular tumor antigen p53 (Homo sapiens) (UniProt P04637). As to the kind of experiment: TOX21_p53_BLA_p4_ratio: Tox21 HCT-116 p53 Agonism Beta-lactamase Assay, Ratio, Phase 4 (AID 2283601). The method in brief: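 HCT-116 p53 beta-lactamase reporter cells (4000/well) preincubated 5 h, then compound (217-fold dilution of DMSO stock) for 16 h at 37C. CCF4-AM substrate added 2 h at room temperature; 460/530 nm emission ratio fitted upward versus DMSO.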

Assay [9] can be described thus: CCTE_Harrill_HTTr_Viability_MCF7: CCTE's 6-hour Cell Viability Assessment for the High-Throughput Transcriptomics (HTTr) Platform, in MCF-7 cells cultured in DMEM + 10% fetal bovine serum, Harrill Lab (AID 2284010; active = hit-call score of the fitted dose curve at least 0.9, where 1 is the maximum; inactive = score below 0.9). The method in brief: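 Viability measured through PI dye exclusion by high-content imaging at 6 h post-dosing.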
The nature of assay [10]: CCTE_Harrill_HTTr_Apoptosis_MCF7: CCTE's 6-hour Apoptosis Assessment for the High-Throughput Transcriptomics (HTTr) Platform, in MCF-7 cells cultured in DMEM + 10% fetal bovine serum, Harrill Lab (AID 2284011; active = hit-call score of the fitted dose curve at least 0.9, where 1 is the maximum; inactive = score below 0.9). The essentials: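 MCF-7 cells in DMEM + 10% FBS exposed 6 h to chemicals over an eight-point dilution series. Caspase-3/7 activation imaged by high-content CellEvent Green staining; fitted bidirectionally versus DMSO.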

Sequence of Cellular tumor antigen p53 (Homo sapiens) (P04637 whole entry, looked up): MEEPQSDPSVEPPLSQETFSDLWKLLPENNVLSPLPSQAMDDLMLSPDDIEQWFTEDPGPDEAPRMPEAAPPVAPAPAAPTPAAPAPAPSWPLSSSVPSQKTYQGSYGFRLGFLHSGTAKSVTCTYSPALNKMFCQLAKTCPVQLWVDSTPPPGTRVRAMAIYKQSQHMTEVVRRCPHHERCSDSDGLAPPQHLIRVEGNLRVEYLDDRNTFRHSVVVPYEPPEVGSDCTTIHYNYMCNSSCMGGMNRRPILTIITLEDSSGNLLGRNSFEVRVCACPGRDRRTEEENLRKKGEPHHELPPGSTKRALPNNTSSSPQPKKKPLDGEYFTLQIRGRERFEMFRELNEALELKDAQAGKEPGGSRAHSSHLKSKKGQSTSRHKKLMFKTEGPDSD

Consider `CO[C@@H]1[C@H](OC(=O)/C=C/C=C/C=C/C=C/C(=O)O)CC[C@]2(CO2)[C@H]1[C@@]1(C)O[C@@H]1CC=C(C)C`, for which the molecule was classed as inactive in assay [1], in [2], in assay [3], in [4], in assay [5] and in assay [6]. The result in assay [7], in assay [8], in assay [9] and in assay [10] was inactive.

`COc1cc2c(Nc3ccc(Br)cc3F)ncnc2cc1OCC1CCN(C)CC1`: the call in [1], in assay [2], in [3], in assay [4], in [5] and in [6] was inactive. Besides, the molecule was classed as inactive in assay [7] and in [8].

As to `CCOC(=O)[C@H](CCc1ccccc1)N[C@@H](C)C(=O)N1[C@H](C(=O)O)C[C@@H]2CCC[C@@H]21`, the call in assay [1], in assay [2], in assay [3], in assay [4], in [5] and in [6] was inactive. Moreover, the outcome in [8] was inactive.

As to `Cc1cc(C)c(N)c(Cl)c1`, the call in assay [1], in assay [2], in assay [3], in assay [4], in assay [5] and in assay [6] was inactive. In addition, the result in [8] was inactive.

Consider `O=[N+]([O-])c1ccc(NCCO)c(OCCO)c1`, for which the molecule was called inactive in assay [1], in assay [2], in [3], in [4], in [5] and in assay [6]. Also, the result in assay [8] was inactive.

As for `Cc1ccc(O)c(C(=O)c2ccccc2)c1`, the result in assay [1], in assay [2], in [3], in assay [4], in assay [5] and in assay [6] was inactive. Also, in assay [8], the outcome was inactive.

In the case of `CCC(C(=O)OCCN(CC)CC)c1ccccc1` (stereo not given), the outcome in [1], in assay [2], in assay [3], in assay [4], in assay [5] and in [6] was inactive. Further, in assay [8], the outcome was inactive.

Regarding `COc1ccc(N)c(OC)c1`, the result in [1], in assay [2], in assay [3], in assay [4], in [5] and in [6] was inactive. Moreover, the outcome in [8] was inactive.

As to `CN(C)CCOC(=O)COc1ccc(Cl)cc1`, the molecule was classed as inactive in assay [1], in assay [2], in assay [3], in assay [4], in [5] and in assay [6]. The result in [7], in assay [9] and in assay [10] was inactive.

In the case of `C[C@@H]1CCC[C@H](C)N1`, the molecule was classed as inactive in assay [1], in assay [2], in assay [3], in [4], in [5] and in assay [6]. Further, the result in assay [8] was inactive.

As for `CC(=O)NCCCCCC(=O)O`, the result in assay [1], in assay [2], in [3], in assay [4], in [5] and in assay [6] was inactive. Also, in [8], the result was inactive.

Consider `O=C(OCC1CO1)C1CCCCC1C(=O)OCC1CO1` (stereo not given), for which the call in assay [1], in assay [3], in assay [4], in [5], in assay [6] and in assay [8] was inactive. The concentration at half-maximal activity (AC50) in assay [2] was 61 µM (active).
